Laboratory results published in a collection of fitness landscapes (doi:10.1016/j.celrep.2020.107928).
Over roughly 81,000 sequences, “one-hybrid fitness for binding parS DNA” has its median near -0.17; the highest 2% begin near 0.51. The list comes from a sample in which the highest values are over-represented; it also holds similar and randomly drawn sequences.

B1: Caulobacter ParB omega fusion; a variant is named by its letters at X, in order, B8GW30 (parent)
chain: MESVVVGEPGMSEGRRGLGRGLSALLGEVDAAPAQAPGEQLGGSREAPIEILQRNPDQPRRTFREEDLEDLSNSIREKGVLQPILVRPSPDTAGEYQIVAGERAWRAAQRAGLKTVPIMVRELDDLAVLEIGIIENVQRADLNVLEEALSYKVLMEKFERTQENIAQTIGKSXSHVANXMRLLXLPDEVQSYLVSGELTAXHARAIAAAADPVALAKQIIEGGLSVRETEALARKAPNLSAGKSKGGRPPRVKDTDTQALESDLSSVLGLDVSIDHRGSTGTLTITYATLEQLDDLCNRLTRGI

Variants of: B1
Experiment: one-hybrid fitness for binding parS DNA (scaled: cognate 1, non-cognate 0); higher = stronger binding
Conditions: with parS DNA site
Outline: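 Bacterial one-hybrid selection in E. coli USO rpoZ- hisB- pyrF- with a HIS3 reporter carrying the site 19 bp from the promoter, screening Caulobacter ParB libraries with four specificity codons randomised (NNS). Cells grew 48 hours at 37°C on M9-minus-histidine plus 0.1 mM IPTG and 5 mM 3-AT. Plasmids before and after selection were Illumina-sequenced, three replicate libraries pooled, and variants under 10 reads dropped. Fitness is the log change in variant-to-wild-type read ratio, rescaled to cognate 1, non-cognate 0.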

Row | Variant | one-hybrid fitness for binding parS DNA
1 | MMSR | ≤ 0.2
2 | MHFY | ≤ 0.2
3 | QASI | ≤ 0.2
4 | TREC | ≤ 0.2
5 | PYKT | ≤ 0.2
6 | HPDN | ≤ 0.2
7 | KRKQ | ≤ 0.2
8 | KLMV | ≤ 0.2
9 | RVLH | 0.229
10 | RVLP | ≤ 0.2
11 | RVLS | 1.03
12 | TMII | ≤ 0.2
13 | RDVG | ≤ 0.2
14 | RPVG | ≤ 0.2
15 | RSVK | ≤ 0.2
16 | RCVG | 0.991
17 | RSVG | 0.89
18 | RSVM | 0.265
19 | MFMG | ≤ 0.2
20 | RFCF | ≤ 0.2
21 | TLGM | ≤ 0.2
22 | RDGC | ≤ 0.2
23 | RCGC | 0.97
24 | RMGC | 0.952
25 | RKGC | 0.827
26 | RSGH | 0.208

Row | Variant | one-hybrid fitness for binding parS DNA
27 | RKGR | ≤ 0.2
28 | RSGP | ≤ 0.2
29 | RMGM | 0.315
30 | RSGC | 0.956
31 | RKGF | ≤ 0.2
32 | RMGL | ≤ 0.2
33 | RPGC | ≤ 0.2
34 | QVMA | ≤ 0.2
35 | QTTD | ≤ 0.2
36 | LGCG | ≤ 0.2
37 | PLWY | ≤ 0.2
38 | QQVF | ≤ 0.2
39 | HPKR | ≤ 0.2
40 | DNQS | ≤ 0.2
41 | YLEP | ≤ 0.2
42 | MTEN | ≤ 0.2
43 | RAGC | 0.968
44 | RHGK | ≤ 0.2
45 | RLGM | 0.352
46 | RHGY | 0.429
47 | RLGC | 0.97
48 | RLGK | ≤ 0.2
49 | RRGC | 0.593
50 | RHGC | 0.896
51 | RAGY | 0.473
52 | RRGR | ≤ 0.2

Row | Variant | one-hybrid fitness for binding parS DNA
53 | RRGQ | ≤ 0.2
54 | RAGF | 0.247
55 | DSNT | ≤ 0.2
56 | KDLS | ≤ 0.2
57 | GQVC | ≤ 0.2
58 | YDLG | ≤ 0.2
59 | KTAM | ≤ 0.2
60 | RIGC | 0.955
61 | RIGM | 0.268
62 | RIGF | 0.234
63 | NFGC | ≤ 0.2
64 | RFGR | ≤ 0.2
65 | RFGC | 0.882
66 | NLSL | ≤ 0.2
67 | LPEL | ≤ 0.2
68 | PHQK | ≤ 0.2
69 | LEDW | ≤ 0.2
70 | EWQP | ≤ 0.2
71 | ATNC | ≤ 0.2
72 | RMHH | 0.274
73 | REHT | ≤ 0.2
74 | RMHP | ≤ 0.2
75 | RHHT | 0.869
76 | RPHT | ≤ 0.2
77 | RHHP | ≤ 0.2
78 | RIHT | 0.936

Row | Variant | one-hybrid fitness for binding parS DNA
79 | RHHH | ≤ 0.2
80 | RCHT | 0.906
81 | RMHT | 0.946
82 | RIHH | ≤ 0.2
83 | RIHP | ≤ 0.2
84 | RGFW | ≤ 0.2
85 | HQMY | ≤ 0.2
86 | VSHP | ≤ 0.2
87 | WWRR | ≤ 0.2
88 | RVEY | 0.353
89 | LLVS | ≤ 0.2
90 | PHSW | ≤ 0.2
91 | HGMV | ≤ 0.2
92 | SLSC | ≤ 0.2
93 | PKWC | ≤ 0.2
94 | SQSD | ≤ 0.2
95 | HHCS | ≤ 0.2
96 | CACK | ≤ 0.2
97 | TVNL | ≤ 0.2
98 | YQLS | ≤ 0.2
99 | RTHK | ≤ 0.2
100 | RTHM | 0.317
101 | RSHD | ≤ 0.2
102 | RSHT | 0.876
103 | RTHT | 0.908
104 | RSHN | 0.412

Row | Variant | one-hybrid fitness for binding parS DNA
105 | PPLK | ≤ 0.2
106 | HGKG | ≤ 0.2
107 | TTRW | ≤ 0.2
108 | YNRL | ≤ 0.2
109 | YMLS | ≤ 0.2
110 | RPKG | ≤ 0.2
111 | RSKG | 0.944
112 | RSKR | ≤ 0.2
113 | RCKG | 0.89
114 | RDKG | 0.274
115 | RSKQ | ≤ 0.2
116 | NLKV | ≤ 0.2
117 | YAAA | ≤ 0.2
118 | TCWR | ≤ 0.2
119 | WDTT | ≤ 0.2
120 | VAYM | ≤ 0.2
121 | AACS | ≤ 0.2
122 | GVIV | ≤ 0.2
123 | RGAD | ≤ 0.2
124 | RGFS | 0.584
125 | RGFH | ≤ 0.2
126 | RGAH | ≤ 0.2
127 | RGFD | ≤ 0.2
128 | RGAS | 0.734
129 | QGMN | ≤ 0.2
130 | VPQV | ≤ 0.2

Row | Variant | one-hybrid fitness for binding parS DNA
131 | SYEL | ≤ 0.2
132 | RWYH | ≤ 0.2
133 | RWSH | ≤ 0.2
134 | RWSP | ≤ 0.2
135 | RWYN | 0.223
136 | RWID | ≤ 0.2
137 | RWWF | ≤ 0.2
138 | RWWN | ≤ 0.2
139 | RWIS | 0.609
140 | RWWS | 0.644
141 | RWSS | 0.912
142 | RWYS | 0.803
143 | RWPS | 0.444
144 | STYW | ≤ 0.2
145 | GPTL | ≤ 0.2
146 | TSHS | ≤ 0.2
147 | QPMV | ≤ 0.2
148 | PMGR | ≤ 0.2
149 | YPVG | ≤ 0.2
150 | LLPR | ≤ 0.2
151 | RWHS | 0.894
152 | RWNH | ≤ 0.2
153 | RWGH | ≤ 0.2
